# PglD DTNB: PglD (C. jejuni) enzyme inhibition. purified PglD enzyme, DTNB colorimetric CoA detection. inhibition, % at 12.5 µM. actives 0.098% (n = 360,000); in the data active = inhibition above about 16%, passing the limit was not always enough
# CFTR F508del cor: CFTR F508del correction in bronchial cells. CFBE cells, YFP halide quenching; stimulated with forskolin plus potentiator P3; % fluorescence drop versus neutral controls. activity (quench increase), % at 7.58 µM. actives 0.36% (n = 350,000);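 active = mean added fluorescence quench of at least 8% versus neutral control, with both replicates also reaching 8%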;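 also: cells transiently co-express mutant CFTR-F508del with the halide-sensitive YFP; corrector assay measuring rescue of mutant channel to the surface after 24 h compound exposure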
# C2C12 statin: protects C2C12 myotubes from simvastatin toxicity. ATP luminescence, 48 h; scaled: DMSO 0, geranylgeraniol control 100. rescue of ATP level, % at 7.49 µM. actives 0.78% (n = 330,000). AID 602340;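 active = mean ATP rescue above about 67%, or every replicate alone reaching that limit, limit read from the data, passing the limit was not always enough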;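 also: myotubes were challenged with 10 µM simvastatin during compound exposure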
# ARNT-TACC3 inh: disrupts binding between human ARNT and TACC3. Q9Y6A5. AlphaScreen His-ARNT PAS-B/GST-TACC3 binding, luminescence; TACC3 fragment carries E629A point mutation. inhibition, % at 9.99 µM. actives 0.66% (n = 390,000);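 active = mean inhibition of replicates at least 50% and at least half of replicates each reaching 50%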;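 also: 0% = complete ARNT plus TACC3 wells and 100% = ARNT alone without TACC3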
# * = called active by the depositor; / = no result given. Compounds with a hit are over-represented: about 1.4% of the library has one in this group of screens.
SMILES,PglD DTNB,CFTR F508del cor,C2C12 statin,ARNT-TACC3 inh
CCOC(=O)C1=C(N)c2ccccc2CC1C(C)C (configuration not stated),2,/,123*,11
c1ccc(-c2csc(Nc3ccccn3)n2)cc1,4,3,3,-4
Cc1ccc(NC(=S)N=Nc2c(O)[nH]c3ccccc23)cc1,/,3,/,-5
CCc1ccc(N=C2NC(=O)/C(=C/c3cc(OC)c(OC)c(OC)c3)S2)cc1,4,2,-6,1
CCCNC(=O)N1[C@H](CO)[C@@H](c2ccccc2-c2ccc(OC)cc2)[C@@H]1C#N,/,3,/,/
C[C@@H]1CN([C@@H](C)CO)C(=O)c2cc(NS(=O)(=O)c3ccccc3)ccc2O[C@@H](C)CCCCO[C@@H]1CN(C)S(=O)(=O)c1ccc(Cl)cc1,/,1,/,/
Cc1ccc(Nc2cc(=O)[nH]c(=O)[nH]2)c(C)c1,/,/,121*,0
O=C(c1cccc(F)c1)N1CC(=O)N2[C@@H](CO)[C@@H](c3ccc(C#Cc4ccc(F)cc4)cc3)[C@@H]2C1,/,8.2*,/,/
COc1ccc(C2=NOC(C(=O)NCc3ccc(F)cc3)C2)cc1OC (configuration not stated),-2,8.7*,/,-1
Cc1ccc(S(=O)(=O)Nc2ccc3c(c2)CC(=O)N([C@H](C)CO)C[C@H](C)[C@H](CN(C)Cc2ccc(Cl)c(Cl)c2)O3)cc1,1,4,5,-13
CCCSC1=N/C(=C\c2ccc([N+](=O)[O-])o2)C(=O)S1,-5,3,10,9
CCOC(=O)c1cnc(COc2ccc(OC)cc2)[nH]c1=O,/,53*,/,-2
Cc1ccc(OCC(=O)Nc2ccc3c(c2)ncn3C)cc1,-3,22*,38,7
CC(O)(c1ccc(F)c(F)c1)c1nc(-c2cccc(F)c2)cs1 (configuration not stated),2,1,9,/
COc1cc(OC)c(NC(=O)CCNS(=O)(=O)c2cc(Br)cnc2N)cc1Cl,6,/,94*,5
Cc1cccc(N(C)S(=O)(=O)c2ccc(-c3cc(C)no3)s2)c1,-1,12*,-38,-28
CCC(Sc1nc(C)cc(C)n1)C(=O)NC1=NN=C(c2ccc(C)cc2)CS1 (configuration not stated),-5,2,83*,-19
Cc1cc(C)n(C(=O)c2ccc(C)c(S(=O)(=O)N3CCCC3)c2)n1,-2,/,95*,-1
C/C(=N\NC(=O)c1ccc(Cl)cc1)c1ccccn1,0,-5,47,82*
C[C@H](CO)N1C[C@H](C)[C@H](CN(C)S(C)(=O)=O)Oc2c(NS(=O)(=O)c3cn(C)cn3)cccc2C1=O,2,1,27,-12
Cc1ccc(C)c(NC(=O)CCC(=O)N/N=C/c2cc([N+](=O)[O-])ccc2O)c1,1,9.9*,0,49*
O=C1c2ccccc2NC(c2cccc(F)c2)N1Cc1ccco1 (configuration not stated),-6,-2,114*,-4
COC(=O)C(Cc1ccc(OC(=O)c2ccc(Cl)cc2)cc1)N1Cc2ccccc2C1=O (configuration not stated),0,/,84*,4
CCCC(=O)Nc1ccc2c(c1)C(=O)N(C)[C@H]1CC[C@H](CC(=O)NCCOC)O[C@@H]1CO2,-1,-2,8,-1
COc1cc(CNCc2ccccn2)ccc1OCC(N)=O,0,0,41,49*
SMILES,PglD DTNB,CFTR F508del cor,C2C12 statin,ARNT-TACC3 inh
COc1ccc(-c2nc(-c3cccc(C)c3)no2)cc1OC,2,10*,3,-11
Cc1cccn2cc(CNc3ccccc3)nc12,8,/,109*,0
Cn1c(N)c(C(=O)COC(=O)c2ccc(F)cc2Cl)c(=O)n(C)c1=O,-6,-2,4,/
O=C(O)c1nn(-c2ccccc2)nc1-c1nn(-c2ccccc2)nc1C(=O)O,1,/,136*,-43
COc1ccc(S(=O)(=O)N(CCCN2CCOCC2)Cc2ccc(OC)c(OC)c2)cc1,-7,/,94*,10
C[C@H]1CN([C@@H](C)CO)C(=O)Cc2cc(NC(=O)Cc3cn(C)c4ccccc34)ccc2O[C@H]1CN(C)Cc1ccc(Oc2ccccc2)cc1,-1,5,48,12
C[C@@H]1CCCCO[C@H](CN(C)CC2CC2)[C@@H](C)CN([C@@H](C)CO)C(=O)c2cc(NS(=O)(=O)c3cccs3)ccc2O1,0,-1,/,-8
C[C@@H]1CN([C@H](C)CO)C(=O)c2cc(Br)cnc2O[C@H]1CN(C)C(=O)C1CCC1,/,3,4,/
CN1c2ccc(-c3ccccc3F)cc2[C@@H]2[C@@H](CCN2C(=O)Nc2ccc(F)cc2)[C@@H]1CO,-1,1,7,6
CS(=O)(=O)Oc1ccc(Br)c2cccnc12,0,2,1,-15
Cc1ccc(F)cc1NC(=O)CCc1c(C)[nH]c(=O)c(C#N)c1C,5,1,-1,10
C[C@@H]1CCCCO[C@@H](CN(C)S(=O)(=O)c2ccc(F)cc2)[C@@H](C)CN([C@@H](C)CO)C(=O)c2cc(NC(=O)Nc3cccc4ccccc34)ccc2O1,-3,-1,37,1
CO[C@@H]1CN(C)C(=O)c2ccc(NS(C)(=O)=O)cc2OC[C@H](C)N(CC2CCOCC2)C[C@@H]1C,1,-1,6,-8
Cc1cc(N)c(NC2=CC(=O)CC(C)(C)C2)cc1C,-1,/,138*,3
O=C(N[C@H]1C=C[C@@H](CC(=O)N2CCCCC2)O[C@H]1CO)c1ccc2c(c1)OCO2,16*,3,0,-1
COc1ccc(C(=O)NCc2ccccc2)cc1S(=O)(=O)N1CCCc2ccccc21,2,/,/,/
Nc1c(C(=O)OCC(=O)Nc2cccc([N+](=O)[O-])c2)[nH]c(=O)[nH]c1=O,-1,/,0,16*
C/C(=N\N1CCN(C2c3ccccc3-c3ccccc32)CC1)c1cccnc1,6,/,11,-5
COCC(=O)N[C@H]1C=C[C@H](CC(=O)NCc2ccc(Cl)cc2)O[C@H]1CO,4,0,-10,-4
Oc1ccc(C=NNC(=S)Nc2ccc(F)cc2)c(O)c1,-1,6,7,65*
COCCNC(=O)c1ccc(CS(=O)(=O)c2cccc(C(F)(F)F)c2)o1,-4,0,-2,-14
C[C@H]1CN([C@@H](C)CO)C(=O)Cc2cc(NC(=O)CCCCCC(=O)Nc3ccccc3N)ccc2O[C@@H]1CN(C)Cc1ccc(Cl)c(Cl)c1,3,-1,124*,-22

# Screening data as filed in PubChem BioAssay.
